Screening data as filed in PubChem.
IL1B secr inh: inhibitors of inflammasome signaling (IL-1 beta secretion); THP-1 LPS/ATP IL-1B secretion, AlphaLISA, 16 h; hits give low values; activity change, % at 57.5 µM; actives 4.7% (n = 360,000); AID 743279; in the data active means activity change below about -50%; inconclusive means mostly about -30% to -49%
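Secreted IL-1B measured by AlphaLISA bead assay after 16 h compound exposure of THP-1 cells; compounds (final up to 57.5 uM) added 1 h before LPS (250 ng/mL) and ATP (1.25 mM) stimulation; lower signal means less secretion.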
HT1080NT lethal: kills 2HG-producing HT-1080-NT fibrosarcoma cells; HT-1080-NT fibrosarcoma viability, CellTiter-Glo ATP luminescence, 48 h; Potency, µM (doses to about 46.1 µM), for inactives: at the top dose activity, negative = less viability, usual class: cytotoxic; actives 1.6% (n = 360,000);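 further: NT is the 2HG producing partner of a matched IDH1 knockdown line; potency means the concentration at half of the fitted maximal effect; 0% = DMSO-treated cells and -100% = media-only wells without cells; nearly all actives have a fitted effect of over 55% in size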
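A 48-hour cytotoxicity screen used HT-1080-NT cells plated 2 hours before compound delivery. ATP-based CellTiter-Glo luminescence measured viability, normalized to DMSO and no-cell controls.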
DT40 TDP1 no CPT: qHTS for Inhibitors of human tyrosyl-DNA phosphodiesterase 1 (TDP1): qHTS in cells in absence of CPT; Potency, µM (highest dose often 46.2 µM), for inactives: at the top dose activity change, negative = growth inhibition, most hits filed as inhibitors; DT40 Tdp1-/- hTDP1 cells, no CPT, ATP luminescence, 48 h; actives 15% (n = 420,000); AID 686978, 2013; further: potency means the concentration at half of the fitted maximal effect; nearly all actives have a fitted effect of over 55% in size
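Stably hTDP1-transfected Tdp1-null chicken DT40 cells were treated with library compounds minus camptothecin and grown for at least 48 hr at 37 °C, after which cellular ATP was quantified by luminescence.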
HT1080 IDH1KD tx: toxicity to HT-1080 IDH1 knockdown cells (counter line); AID 686971; Potency, µM (series often up to 46.1 µM), for the others: at the highest dose activity, negative = toxicity, actives largely listed as cytotoxic; HT-1080 IDH1 knockdown viability, ATP luminescence, 48 h; actives 2% (n = 360,000);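 further: potency means the concentration at half of the fitted maximal effect; 0% = DMSO wells and -100% = cell-free medium wells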
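Using the IDH1-knockdown HT-1080 line run in the same batch and compound series as the NT line, viability after 48 h at 37 °C was determined by CellTiter-Glo luminescence and expressed as % activity.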
ELG1 repair inh: ELG1-dependent DNA repair inhibition; HEK293T ELG1-luciferase reporter, luminescence, 16 h; DNA damage induced by 5-fluorouridine; Potency, µM (highest dose often 46.1 µM), inactives show top-dose activity change, negative = inhibition, usual class: inhibitors; actives 2.3% (n = 330,000); AID 504467; further: potency means the concentration at half of the fitted maximal effect; nearly all actives have a fitted effect of over 55% in size
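HEK293T cells expressing luciferase-tagged ELG1 (2,000/well) received 5-Fluorouridine plus compound or DMSO for 16 hr at 37 °C. Luciferase was read by ONE-Glo luminescence after 30 min at room temperature.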
TDP1 cell CPT: DT40-hTDP1 cell growth loss with CPT | Potency, µM (series often up to 46.2 µM), inactives show at the highest dose activity change, negative = growth inhibition, most hits filed as inhibitors | actives 12% (n = 420,000) | AID 686979 | chicken DT40 Tdp1-/-;hTDP1 cells + 20 nM CPT, ATP luminescence, 48 h; further: potency means the concentration at half of the fitted maximal effect; nearly all actives have a fitted effect of over 55% in size
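Chicken DT40 Tdp1-/- cells complemented with human TDP1, 400 cells/well, exposed to compounds plus 20 nM camptothecin for at least 48 h at 37 C; viability read as ATP content by CellTiter-Glo luminescence.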
Active calls of the source: *; ? = inconclusive; . = no result shown; [ ] = remark or other dose. Hits are enriched below; roughly 19% of the tested compounds scored in any of these assays. Unless noted, the call rests on the fitted dose curve; in most records, active means well fitted curve in the direction sought with a large enough effect; inconclusive means small, poorly fitted or top-dose-only effect, or another doubt; inactive means no such curve, though single readings can be large; an effect the other way counts as inactive or inconclusive. Unless noted, on the % scale 0 is the no-effect control and ±100 the full control effect.

SMILES | IL1B secr inh | HT1080NT lethal | DT40 TDP1 no CPT | HT1080 IDH1KD tx | ELG1 repair inh | TDP1 cell CPT
COc1ccc(-n2nc([N+](=O)[O-])c(=NCc3ccco3)n2O)cc1 | 1 | 9% | -24% | 4% | ? | 7%
N#Cc1nc(N(c2ccccc2)c2ccccc2)nc(-n2cccc2)n1 | . | . | 3.5µM* | . | . | 7.1µM*
CC1=C(C(=O)N(C)C)CC(CC(=O)NCCc2ccccn2)C(=O)N1CCCN1CCCC1=O (stereo unspecified) | 11 | 6% | 6% | -6% | . | 1%
CN(C)c1ccc(C(=S)N2CCCCCC2)cc1 | 3 | -21% | 16µM* | ? | ? | ?
O=C(NCc1ccncc1)C1CCN(S(=O)(=O)c2ccccc2)CC1 | -5 | 4% | 22% | 8% | 22% | 17%
COc1cc(C[C@H]2C(=O)OC[C@@H]2Cc2ccc(OC)c(OC)c2)ccc1O | . | . | 1.7µM* | . | . | 2.4µM*
COc1ccc(-n2c(CCNC(=O)c3ccccc3C(F)(F)F)nnc2SC)cc1 | . | . | -11% | . | . | 11%[9.04 µM]
Cc1ccc(C(=O)N/C(=C\c2ccc(Cl)cc2)C(=O)NC2CCCCC2)cc1 | . | . | 18µM* | . | . | ?
N#CCOC(=O)C1CSC2(c3ccc(Br)cc3)CCC(=O)N12 (stereo unspecified) | -10 | -2% | 11% | 0% | 11% | -13%
CCN(CC)CCCNc1nc2cc(OC)c(OC)cc2c2nc(-c3ccccc3)nn12 | -88* | 18µM* | 5.2µM* | ? | -1% | 21µM*
COc1ccc(NC(=O)CCN(c2ccc(OC)cc2)S(=O)(=O)c2ccc(C)c(C)c2)cc1 | -17 | -6% | ? | -3% | . | ?
Cc1ccc(S(=O)(=O)N(C)c2ccc(C(=O)N(CC(C)C)C3CCS(=O)(=O)C3)cc2)cc1 (stereo unspecified) | -1 | 3% | ? | 3% | 9% | ?
O=C(NN=Cc1ccccc1)NN=Cc1ccccc1 | -25 | 14% | ? | 7% | . | 13%
CN(C)c1ccc(/C=C2\C(=O)Nc3ccccc32)cc1 | . | . | 16µM* | . | . | 16µM*
COc1cc(NS(=O)(=O)c2ccc(N)cc2)nc(C)n1 | . | . | 8% | . | . | 1%
CCCN1CCN(CCNC(=O)Nc2ccccc2OCC)CC1 | . | . | 0% | . | . | -4%
CCCCNC(=S)N(CCCN(C)C)Cc1cc2cc3c(cc2[nH]c1=O)OCO3 | -1 | -4% | ? | 2% | -24% | -1%
O=C1N[C@H](Cc2ccccc2)COC(=O)[C@H](Cc2ccc(F)cc2)C/C=C\C[C@H]1CC(=O)N(CCO)Cc1ccccc1 | -10 | ? | ? | -29% | -11% | ?
COC(=O)c1cccnc1-n1c(=O)c2cccnc2n(CC(=O)Nc2ccccc2F)c1=O | . | . | -8% | . | . | -2%
CCC1CN(C(=O)N2CCC(C(=O)NCc3cc(OC)ccc3OC)CC2)c2ccccc2O1 (stereo unspecified) | . | . | 18µM* | . | . | 18µM*
Cc1cc2c(SCC(=O)Nc3cccc(O)c3)ncnc2s1 | 1 | -3% | -10% | 2% | . | 10%
Cn1c(=O)n(Cc2ccccc2)c(=O)c2c1nc(NCC1CCCO1)n2Cc1ccccc1 (stereo unspecified) | -17 | -23% | ? | ? | 21µM* | ?
O=C(C1=C[C@@H](c2ccc(Br)cc2)C[C@@H](OCCCCO)O1)N1CCN(Cc2ccc3c(c2)OCO3)CC1 | ? | -14% | ? | -2% | 0% | ?
Cc1ccc(NC(=O)Nc2nnc(SCC(=O)Nc3ccc(F)cc3F)s2)cc1 | . | . | -1% | . | . | 12%
CC(=O)c1ccc(S(=O)(=O)N2CCn3cccc3C2c2ccc(C)cc2)cc1 (stereo unspecified) | . | . | ? | . | . | 21µM*
SMILES | IL1B secr inh | HT1080NT lethal | DT40 TDP1 no CPT | HT1080 IDH1KD tx | ELG1 repair inh | TDP1 cell CPT
COc1ccc(CN2CCN(C(=O)c3cccs3)CC2)c(OC)c1OC | -13 | 1% | -25% | 1% | 21µM* | -24%
COc1ccccc1CNC(=O)/C=C/c1ccc(Br)o1 | 8 | 15% | -3% | 21% | 13% | -11%
COC(=O)[C@@H]1CCCN1C(=O)CCc1nnc(CCc2c[nH]c3ccccc23)o1 | -105* | -15% | ? | -4% | 18% | ?
Cc1cccc(OCC(=O)Nc2ccc3c(c2)nc(CCNC(=O)c2ccco2)n3C)c1 | . | . | -29% | . | . | 23µM*
Cc1ccc(C(=O)N/C(=C/c2ccc(-c3cccc([N+](=O)[O-])c3)o2)C(=O)NC(C)(C)C)cc1 | -5 | 2% | 13µM* | -4% | ? | ?
Cc1ccc2cc(C3C(C#N)=C(N)Oc4c3ccc3cccnc43)c(=O)[nH]c2c1 (stereo unspecified) | 89 | 11µM* | ? | ? | -5% | ?
C=CC[C@@H](CC(=O)N(CCO)Cc1ccccc1)C(=O)N[C@H](COC(=O)[C@@H](CC=C)Cc1ccc(F)cc1)Cc1ccccc1 | -64* | ? | 23µM* | ? | -22% | ?
COc1cccc(C2NC(=O)CCC2[N+](=O)[O-])c1 (stereo unspecified) | 37 | -1% | -7% | 21% | 7% | 51%
FC(F)(F)c1ccccc1NC(=S)NC1CCN(Cc2ccccc2)CC1 | -9 | 18% | 6% | 0% | -13% | ?
CCOC(=O)C1C(=O)NC(c2ccccc2)=NC1c1ccc(Br)cc1 (stereo unspecified) | 5 | -1% | ? | -1% | 17% | -12%
CC1(C)S[C@@H]2[C@H](NC(=O)C(C(=O)O)c3ccsc3)C(=O)N2[C@H]1C(=O)O (stereo partly specified) | . | . | -11% | . | . | 4%
Cc1c(Cl)cccc1NC(=O)c1cc(-c2ccccc2O)n[nH]1 | -60* | ? | ? | ? | ? | ?
C=CCCCCCCCCCCCC(O)CC(O)CO (stereo unspecified) (tested in a mixture with another compound) | . | . | -18% | . | . | ?
CCOC(=O)C(Cc1ccc(O)cc1)NC(=O)CNC(=O)C(CC(C)C)NC(=O)OC(C)(C)C (stereo unspecified) | -99* | -14% | -17% | -7% | 8% | -2%
